Of roughly 7,900 targets only a part is listed; those with a hit were picked by preference. About 0.6% of all pairs of compound and target were hits. A number with no mark means an inactive call.
Assays:
Experiment in all cases: log2 fold change, soluble protein after heating vs DMSO (PISA); higher = thermal stabilisation; K562 cells, 10 uM, 30 min; active = over 0.2 and 3.5 SD of the protein, either way, in both replicates (recomputed)
[1] = compound: NC(=O)Nc1cc(-c2cccc(F)c2)sc1C(=O)N[C@H]1CCCNC1
Outline: (§1)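 Thermal stability values are relative to control samples and come from duplicates. They are expressed as log2 fold changes. For measurement, K562 cells (2×10^6 cells/mL) received 10 μM compound for 30 min, and aliquots were heated for 3 min over 48°C-58°C, pooled, and extracted at 4°C in PBS with 0.5% NP-40. Soluble protein, the supernatant after 21,000xg for 90 min, was quantified by TMTpro 16plex LC-MS/MS with equalised channel sums.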

[2] = compound: NC(=O)c1cnc(N[C@@H]2CCCC[C@@H]2N)nc1Nc1cccc(-n2nccn2)c1
Outline: as §1

[3] = compound: NC1(c2ccc(-c3nc4ccn5c(=O)[nH]nc5c4cc3-c3ccccc3)cc2)CCC1
Outline: as §1

[4] = compound: NCC(=O)Nc1ccc(-n2nc(C(F)(F)F)cc2-c2ccc3c(ccc4ccccc43)c2)cc1
Outline: as §1

entinostat = compound: Nc1ccccc1NC(=O)c1ccc(CNC(=O)OCc2cccnc2)cc1 [entinostat]
Outline: as §1

vorinostat = compound: O=C(CCCCCCC(=O)Nc1ccccc1)NO [vorinostat]
Outline: as §1

citarinostat = compound: O=C(CCCCCCNC(=O)c1cnc(N(c2ccccc2)c2ccccc2Cl)nc1)NO [citarinostat]
Outline: as §1

silmitasertib = compound: O=C(O)c1ccc2c(c1)nc(Nc1cccc(Cl)c1)c1ccncc12 [silmitasertib]
Outline: as §1

[5] = compound: O=C1NC(=O)C(c2cnc3ccccn23)=C1c1cn2c3c(cc(F)cc13)CN(C(=O)N1CCCCC1)CC2
Outline: as §1

[6] = compound: c1cc(OCCN2CCCCC2)cc(-c2n[nH]c3ccc(-c4nnc[nH]4)cc23)c1
Outline: as §1

Chain of UniProt O14796 (O14796 whole entry, looked up): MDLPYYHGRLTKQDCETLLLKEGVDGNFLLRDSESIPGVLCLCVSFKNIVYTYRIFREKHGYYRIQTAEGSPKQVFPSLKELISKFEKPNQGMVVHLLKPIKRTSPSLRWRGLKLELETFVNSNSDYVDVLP
Chain of UniProt Q8TC12 (Q8TC12 whole entry, looked up): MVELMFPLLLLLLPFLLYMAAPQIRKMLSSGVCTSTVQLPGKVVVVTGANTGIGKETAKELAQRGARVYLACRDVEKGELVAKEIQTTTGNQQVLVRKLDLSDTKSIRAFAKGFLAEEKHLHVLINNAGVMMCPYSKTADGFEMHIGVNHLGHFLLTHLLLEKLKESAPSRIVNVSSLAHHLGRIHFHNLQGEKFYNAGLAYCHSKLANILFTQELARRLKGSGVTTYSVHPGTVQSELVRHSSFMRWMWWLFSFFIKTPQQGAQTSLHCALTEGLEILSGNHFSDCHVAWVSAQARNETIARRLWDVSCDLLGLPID
Chain of UniProt Q86VR2 (Q86VR2 whole entry, looked up): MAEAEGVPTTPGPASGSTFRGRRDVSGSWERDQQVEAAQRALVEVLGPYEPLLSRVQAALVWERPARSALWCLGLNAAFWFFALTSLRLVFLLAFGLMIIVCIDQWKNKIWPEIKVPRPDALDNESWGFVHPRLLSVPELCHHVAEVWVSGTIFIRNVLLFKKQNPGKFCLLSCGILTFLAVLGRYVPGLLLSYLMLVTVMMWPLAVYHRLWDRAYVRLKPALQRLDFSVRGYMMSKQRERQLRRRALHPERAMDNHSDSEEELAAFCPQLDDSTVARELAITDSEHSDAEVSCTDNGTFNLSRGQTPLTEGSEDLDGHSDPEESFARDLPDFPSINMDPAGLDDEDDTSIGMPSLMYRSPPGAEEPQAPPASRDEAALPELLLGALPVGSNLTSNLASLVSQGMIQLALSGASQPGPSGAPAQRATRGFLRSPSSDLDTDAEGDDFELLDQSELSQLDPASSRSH
Chain of UniProt P51812 (P51812 whole entry, looked up): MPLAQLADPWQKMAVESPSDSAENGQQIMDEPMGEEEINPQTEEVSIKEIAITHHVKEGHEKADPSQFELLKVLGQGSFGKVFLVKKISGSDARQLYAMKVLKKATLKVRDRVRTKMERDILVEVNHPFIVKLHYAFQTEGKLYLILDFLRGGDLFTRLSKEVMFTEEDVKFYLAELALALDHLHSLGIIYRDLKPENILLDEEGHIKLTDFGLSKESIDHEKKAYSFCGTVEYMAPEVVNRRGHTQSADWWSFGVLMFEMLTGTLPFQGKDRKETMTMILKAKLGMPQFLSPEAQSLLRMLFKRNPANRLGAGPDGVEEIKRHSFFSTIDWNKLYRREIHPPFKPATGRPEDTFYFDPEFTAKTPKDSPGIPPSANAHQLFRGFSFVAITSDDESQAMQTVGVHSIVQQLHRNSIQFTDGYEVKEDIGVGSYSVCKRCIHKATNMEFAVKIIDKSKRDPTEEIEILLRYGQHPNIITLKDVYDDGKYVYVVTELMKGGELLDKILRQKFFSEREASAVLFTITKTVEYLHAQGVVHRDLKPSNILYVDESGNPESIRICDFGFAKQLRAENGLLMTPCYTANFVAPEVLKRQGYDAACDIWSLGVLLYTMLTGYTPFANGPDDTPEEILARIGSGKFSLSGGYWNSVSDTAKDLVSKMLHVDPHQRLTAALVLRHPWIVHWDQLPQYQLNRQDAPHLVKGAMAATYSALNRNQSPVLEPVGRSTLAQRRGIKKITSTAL
Chain of UniProt Q96T23 (Q96T23 whole entry, looked up): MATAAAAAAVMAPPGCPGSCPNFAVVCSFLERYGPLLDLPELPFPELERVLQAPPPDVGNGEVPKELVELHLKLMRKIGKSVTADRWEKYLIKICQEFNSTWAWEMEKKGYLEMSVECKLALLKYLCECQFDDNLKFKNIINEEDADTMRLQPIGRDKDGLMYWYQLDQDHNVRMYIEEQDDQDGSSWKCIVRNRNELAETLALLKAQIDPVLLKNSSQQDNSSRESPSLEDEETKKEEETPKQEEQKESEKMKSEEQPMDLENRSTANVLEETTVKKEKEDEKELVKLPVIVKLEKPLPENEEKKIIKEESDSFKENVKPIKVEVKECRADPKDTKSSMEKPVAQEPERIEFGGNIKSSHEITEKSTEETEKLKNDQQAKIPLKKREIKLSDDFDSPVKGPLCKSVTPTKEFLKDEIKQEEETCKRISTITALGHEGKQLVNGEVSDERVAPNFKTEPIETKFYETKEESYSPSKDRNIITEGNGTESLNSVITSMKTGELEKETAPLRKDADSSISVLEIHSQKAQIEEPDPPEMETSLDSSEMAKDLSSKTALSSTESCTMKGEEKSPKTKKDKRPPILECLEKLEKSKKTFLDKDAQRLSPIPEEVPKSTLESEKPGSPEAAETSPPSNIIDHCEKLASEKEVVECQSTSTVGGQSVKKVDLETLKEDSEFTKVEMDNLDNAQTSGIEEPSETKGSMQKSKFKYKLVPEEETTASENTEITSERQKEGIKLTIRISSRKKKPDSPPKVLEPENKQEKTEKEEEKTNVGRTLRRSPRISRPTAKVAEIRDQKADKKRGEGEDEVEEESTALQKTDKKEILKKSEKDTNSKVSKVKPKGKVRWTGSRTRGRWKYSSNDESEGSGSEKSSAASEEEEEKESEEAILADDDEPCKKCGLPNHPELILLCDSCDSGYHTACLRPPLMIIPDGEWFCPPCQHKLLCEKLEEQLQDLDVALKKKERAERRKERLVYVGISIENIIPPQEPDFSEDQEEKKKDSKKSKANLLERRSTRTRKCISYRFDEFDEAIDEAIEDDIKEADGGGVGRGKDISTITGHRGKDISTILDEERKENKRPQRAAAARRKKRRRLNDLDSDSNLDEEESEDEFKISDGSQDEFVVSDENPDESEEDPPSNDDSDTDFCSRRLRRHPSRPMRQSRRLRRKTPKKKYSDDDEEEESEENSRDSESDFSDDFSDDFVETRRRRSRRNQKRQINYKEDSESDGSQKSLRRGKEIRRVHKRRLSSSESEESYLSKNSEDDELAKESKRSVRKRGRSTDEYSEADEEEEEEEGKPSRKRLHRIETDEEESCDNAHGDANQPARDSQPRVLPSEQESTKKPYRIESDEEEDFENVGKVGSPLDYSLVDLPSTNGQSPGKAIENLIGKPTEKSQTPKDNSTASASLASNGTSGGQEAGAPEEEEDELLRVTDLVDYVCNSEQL
Chain of UniProt Q9BUV8 (Q9BUV8 whole entry, looked up): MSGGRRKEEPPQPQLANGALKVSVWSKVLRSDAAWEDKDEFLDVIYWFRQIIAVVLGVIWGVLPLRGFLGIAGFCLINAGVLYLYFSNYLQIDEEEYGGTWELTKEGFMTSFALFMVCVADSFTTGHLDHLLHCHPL
Chain of UniProt Q8WWV3 (Q8WWV3 whole entry, looked up): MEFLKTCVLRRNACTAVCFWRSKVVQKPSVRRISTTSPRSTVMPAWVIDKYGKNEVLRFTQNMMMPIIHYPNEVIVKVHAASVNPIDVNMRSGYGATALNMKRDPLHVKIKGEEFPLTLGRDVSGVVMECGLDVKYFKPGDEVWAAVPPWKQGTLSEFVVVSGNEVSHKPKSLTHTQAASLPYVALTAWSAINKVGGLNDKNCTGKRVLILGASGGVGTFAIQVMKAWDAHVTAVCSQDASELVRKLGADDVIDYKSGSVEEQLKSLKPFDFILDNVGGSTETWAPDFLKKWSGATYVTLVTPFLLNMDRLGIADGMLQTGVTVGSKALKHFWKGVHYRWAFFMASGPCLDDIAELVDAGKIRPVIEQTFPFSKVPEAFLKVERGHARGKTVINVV
Chain of UniProt Q9BXP2 (Q9BXP2 whole entry, looked up): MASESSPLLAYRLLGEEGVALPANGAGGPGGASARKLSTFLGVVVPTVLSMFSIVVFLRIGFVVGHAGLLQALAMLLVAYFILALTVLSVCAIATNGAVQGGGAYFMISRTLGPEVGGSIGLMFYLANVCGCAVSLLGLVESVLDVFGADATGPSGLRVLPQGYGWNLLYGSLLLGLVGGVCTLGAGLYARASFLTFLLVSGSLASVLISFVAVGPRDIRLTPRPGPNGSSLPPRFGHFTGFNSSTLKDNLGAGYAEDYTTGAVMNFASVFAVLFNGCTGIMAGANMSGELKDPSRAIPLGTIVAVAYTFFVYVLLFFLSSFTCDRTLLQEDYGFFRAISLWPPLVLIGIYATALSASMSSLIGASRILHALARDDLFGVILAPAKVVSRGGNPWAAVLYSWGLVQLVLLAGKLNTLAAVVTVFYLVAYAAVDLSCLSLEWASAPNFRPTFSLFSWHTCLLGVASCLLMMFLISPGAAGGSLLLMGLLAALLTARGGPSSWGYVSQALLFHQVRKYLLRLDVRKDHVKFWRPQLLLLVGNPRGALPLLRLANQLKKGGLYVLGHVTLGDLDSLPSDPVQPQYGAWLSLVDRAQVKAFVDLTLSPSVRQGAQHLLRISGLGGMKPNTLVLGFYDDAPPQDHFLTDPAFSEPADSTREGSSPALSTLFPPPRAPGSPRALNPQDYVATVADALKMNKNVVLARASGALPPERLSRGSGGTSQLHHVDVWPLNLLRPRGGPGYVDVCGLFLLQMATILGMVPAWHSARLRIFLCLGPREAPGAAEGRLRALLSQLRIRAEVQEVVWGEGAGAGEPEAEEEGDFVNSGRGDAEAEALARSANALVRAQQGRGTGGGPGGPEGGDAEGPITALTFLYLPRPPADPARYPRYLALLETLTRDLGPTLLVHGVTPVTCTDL
Chain of UniProt Q9UBS8 (Q9UBS8 whole entry, looked up): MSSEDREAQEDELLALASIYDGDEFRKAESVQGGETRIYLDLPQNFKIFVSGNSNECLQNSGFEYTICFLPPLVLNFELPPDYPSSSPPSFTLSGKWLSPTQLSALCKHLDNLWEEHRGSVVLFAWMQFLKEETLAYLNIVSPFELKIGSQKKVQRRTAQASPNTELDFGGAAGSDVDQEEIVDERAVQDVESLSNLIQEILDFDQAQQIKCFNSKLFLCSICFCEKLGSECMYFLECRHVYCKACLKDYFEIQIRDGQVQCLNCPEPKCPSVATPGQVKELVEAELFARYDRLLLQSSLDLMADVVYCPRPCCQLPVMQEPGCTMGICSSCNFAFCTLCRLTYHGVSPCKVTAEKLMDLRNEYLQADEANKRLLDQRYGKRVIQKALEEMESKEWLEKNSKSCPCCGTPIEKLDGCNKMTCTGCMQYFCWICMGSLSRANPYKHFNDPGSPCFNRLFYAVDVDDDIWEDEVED

Row | Target | log2 fold change [1] | log2 fold change [2] | log2 fold change [3] | log2 fold change [4] | log2 fold change (entinostat) | log2 fold change (vorinostat) | log2 fold change (citarinostat) | log2 fold change (silmitasertib) | log2 fold change [5] | log2 fold change [6]
1 | SIDT2 isoform 2 (UniProt Q8NBJ9) | 0.057 | -0.01 | -0.086 | 0.297 | -0.064 | -0.107 | 0.002 | -0.067 | 0.029 | 0.108
2 | RDH11 (UniProt Q8TC12) | -0.118 | 0.061 | -0.049 | -0.165 | 0.055 | 0.05 | 0.092 | 0.061 | -0.087 | -0.041
3 | RNPS1 (UniProt Q15287) | -0.019 | -0.39 | 0.097 | 0.031 | -0.06 | 0.024 | 0.038 | -0.111 | -0.018 | -0.146
4 | RETREG3 (UniProt Q86VR2) | 0.046 | -0.033 | -0.047 | 0.048 | 0.007 | -0.045 | 0.003 | 0.04 | -0.086 | -0.03
5 | SEC31A (UniProt O94979) | -0.078 | -0.024 | -0.022 | -0.099 | 0.041 | 0.003 | 0.042 | 0.063 | -0.048 | 0.07
6 | RALA (UniProt P11233) | -0.03 | -0.019 | 0.057 | 0.004 | -0.064 | 0.142 | 0.082 | -0.021 | 0.028 | -0.028
7 | RPS2 (UniProt P15880) | 0.035 | 0.081 | 0.195 | 0.089 | -0.036 | 0.001 | -0.079 | 0.01 | 0.086 | -0.189
8 | RTN4IP1 (UniProt Q8WWV3) | -0.057 | -0.218 | -0.085 | -0.024 | 0.009 | 0.111 | 0.316 | 0.069 | 0.079 | -0.198
9 | SHROOM2 (UniProt Q13796) | 0.024 | -0.09 | 0.275 | 0.006 | -0.037 | 0.068 | 0.057 | -0.141 | -0.088 | 0.057
10 | SH2D1B (UniProt O14796) | -1.1 (active) | 0.04 | -0.135 | -0.024 | 0.055 | 0.101 | 0.413 | -0.111 | -0.018 | -0.062
11 | SACM1L (UniProt Q9NTJ5) | -0.045 | 0 | -0.102 | -0.083 | 0.016 | 0.006 | 0.044 | 0.034 | -0.068 | -0.017
12 | RAB5IF isoform 5 (UniProt Q9BUV8) | 0.008 | 0.103 | 0.003 | -0.107 | 0.007 | -0.019 | 0.225 | -0.032 | 0.168 | 0.047
13 | RAP1GDS1 isoform 5 (UniProt P52306) | -0.059 | -0.069 | -0.181 | -0.117 | 0.027 | 0.119 | 0.2 | 0.087 | -0.049 | -0.002
14 | RPS19 (UniProt P39019) | -0.008 | 0.075 | 0.186 | 0.079 | -0.06 | -0.007 | -0.059 | -0.014 | 0.051 | -0.107
15 | RABGAP1L isoform 3 (UniProt Q5R372) | -0.012 | -0.012 | -0.05 | 0.036 | 0.016 | 0.025 | 0.06 | 0.019 | 0.073 | -0.011
16 | RAC1 (UniProt P63000) | 0.093 | 0.043 | 0.018 | 0.051 | 0.047 | 0.084 | -0.087 | -0.078 | 0.065 | 0.146

Row | Target | log2 fold change [1] | log2 fold change [2] | log2 fold change [3] | log2 fold change [4] | log2 fold change (entinostat) | log2 fold change (vorinostat) | log2 fold change (citarinostat) | log2 fold change (silmitasertib) | log2 fold change [5] | log2 fold change [6]
17 | RSF1 (UniProt Q96T23) | -0.17 | -0.078 | -0.246 | -0.198 | 0.073 | 0.028 | -0.087 | 0.04 | -0.182 | 0.081
18 | RBM17 (UniProt Q96I25) | 0.021 | 0.037 | 0.003 | -0.07 | 0.08 | 0.092 | 0.056 | 0.036 | 0.027 | -0.127
19 | RBM25 (UniProt P49756) | 0 | 0.007 | -0.058 | -0.025 | 0.031 | 0.067 | 0.015 | 0.019 | 0.005 | -0.053
20 | SERINC3 (UniProt Q13530) | -0.111 | -0.027 | -0.195 | -0.267 | -0.07 | -0.044 | -0.093 | 0.054 | 0.018 | -0.031
21 | RNF14 (UniProt Q9UBS8) | -0.016 | -0.054 | -0.157 | 0.008 | 0.037 | 0.021 | -0.006 | 0.003 | -0.127 | -0.007
22 | SERPINA7 (UniProt P05543) | -0.062 | 0.132 | 0.234 | -0.075 | -0.084 | -0.164 | -0.011 | 0.091 | 0.089 | 0.367
23 | SLC12A9 (UniProt Q9BXP2) | 0.05 | -0.142 | -0.313 (active) | -0.03 | 0.021 | 0.027 | 0.035 | 0.017 | -0.081 | -0.062
24 | RBBP6 (UniProt Q7Z6E9) | 0.028 | -0.107 | 0.089 | -0.017 | -0.011 | 0.081 | 0.099 | 0.207 | 0.112 | -0.013
25 | RPS4X (UniProt P62701) | 0.088 | 0.095 | 0.216 | 0.088 | -0.048 | 0.005 | -0.104 | 0.014 | 0.126 | -0.204
26 | RAP2C (UniProt Q9Y3L5) | 0.072 | 0.299 (active) | 0.133 | 0.118 | -0.045 | 0.051 | 0.056 | -0.04 | -0.008 | -0.061
27 | RBM27 (UniProt Q9P2N5) | -0.151 | -0.015 | -0.058 | -0.042 | 0.044 | 0.125 | 0.04 | -0.078 | -0.056 | -0.064
28 | RECQL (UniProt P46063) | 0.034 | -0.076 | -0.047 | -0.033 | 0.001 | 0.045 | 0.092 | -0.028 | -0.019 | -0.03
29 | RAF1 isoform 2 (UniProt P04049) | -0.208 | -0.012 | 0.086 | -0.017 | -0.033 | 0.069 | -0.037 | -0.033 | -0.13 | -0.133
30 | REEP4 (UniProt Q9H6H4) | 0.002 | -0.032 | -0.012 | 0.084 | 0.027 | 0.088 | 0.048 | 0.027 | 0.097 | -0.059
31 | RPS6KA3 (UniProt P51812) | -0.076 | -0.177 | -0.203 | -0.029 | 0.044 | 0.048 | 0.079 | -0.038 | -0.046 | -0.241

From the supplement of paper PMC10849652
